# Records with an inconclusive call do not appear. Unmarked numbers belong to inactive results. Active and inactive are the calls of the source. Calls follow the shape of the dose curve; as a rule, active = well fitted cell-killing curve with a large enough effect; inconclusive = small, poorly fitted or top-dose-only effect, or effect the other way; inactive = no such curve, though single readings can be large or run the other way.
# Assay: Quantitative High-Throughput drug screen in 47 multiple myeloma cell lines against the NCATS MIPE library collection: Karpas25_ECACC cell viability assay (AID 1918968; also: nearly all actives have a fitted effect of over 35% in size)
# Conditions: Karpas25 myeloma viability, CellTiter-Glo ATP, 48 h; series mostly up to 45.8 µM; viability (% of control): at the top concentration
# From the text: PI: Beverly A. Mock Ph.D.
# Laboratory of Cancer Biology and Genetics,
# Center for Cancer Research, National Cancer Institute,
# National Institute of Health, Bethesda, Maryland
# Drug resistance and disease progression are common in multiple myeloma (MM) patients, underscoring the need for new therapeutic combinations. […] We hypothesized that effective combinations would reduce MYC expression and enhance p16 activity. […] These preclinical data identify potentially useful drug combinations for evaluation in drug-resistant MM and reveal potential mechanisms of combined drug sensitivity.
# Described herein is the primary MIPE qHTS used to cherrypick compounds. Validated compounds were then further tested for potential synergistic activiy.
# [1] Peat TJ, Gaikwad SM, Dubois W, Gyabaah-Kessie N, Zhang S, Gorjifard S, Phyo Z, Andres M, Hughitt VK, Simpson RM, Miller MA, Girvin AT, Taylor A, Williams D, D'Antonio N, Zhang Y, Rajagopalan A, Flietner E, Wilson K, Zhang X, Shinn P, Klumpp-Thomas C, McKnight C, Itkin Z, Chen L, Kazandijian D, Zhang J, Michalowski AM, Simmons JK, Keats J, Thomas CJ, Mock BA. Drug combinations identified by high-throughput screening promote cell cycle transition and upregulate Smad pathways in myeloma. Cancer Lett. 2023 Aug 1;568:216284. doi: 10.1016/j.canlet.2023.216284. Epub 2023 Jun 24. PMID: 37356470; PMCID: PMC10408729.
# SEQUENCE No. (e.g., 1, 2, 3, etc.); […] (e.g., Cells, Incubation, Reagent, etc.); VALUE and DESCRIPTION.
# 1; Cells; 5 uL; white, solid bottom 1536-well Greiner assay plate.
# 2; Compounds; 23 nL; Kalypsis pin tool (Wako USA) equipped with a 1536-well pin head to transfer to the assay plates.
# 3; Incubation; 48 hours; 37C incubation.
# 4; Reagent;5uL; CellTiter Glo (Promega).
# 5; Detector; 425V; Luminescence; Viewlux PerkinElmer.
# NOTES (numbers refer to Sequence numbers above)
# 1. The cell-based screening methods employed in this study were like those previously published. Briefly, the corresponding myeloma cell lines were screened in 1,536-well plates with 500 cells, 5-uL per well for inhibition of cell viability (assessed by measuring ATP levels with CellTiterGlo).
# 2. NCATS MIPE 4.0 library of approved and investigational drugs were added using the Kalypsis pin tool. Wells treated with DMSO only for 100% viability and media only wells for 0% viability were used as controls.
# 3. The assay plates were covered and incubated for 48 hours in a 37C, 5% CO2 incubator with controlled humidity.
# 4. After 48 hours, CellTilter-GloTM luminescent substrate mix (Promega) reagent was added to the assay plate and plates we incubated for 5 min at room temperature.
# 5. Signal was measured as median relative luminescence units on a ViewLux (PerkinElmer) multiplate reader.
# [1] Heske CM, Davis MI, Baumgart JT, Wilson K, Gormally MV, Chen L, Zhang X, Ceribelli M, Duveau DY, Guha R, Ferrer M, Arnaldez FI, Ji J, Tran HL, Zhang Y, Mendoza A, Helman LJ, Thomas CJ. Matrix Screen Identifies Synergistic Combination of PARP Inhibitors and Nicotinamide Phosphoribosyltransferase (NAMPT) Inhibitors in Ewing Sarcoma. Clin Cancer Res. 2017 Dec 1;23(23):7301-7311. doi: 10.1158/1078-0432.CCR-17-1121. Epub 2017 Sep 12. PMID: 28899971; PMCID: PMC6636827.
# Potency is read from the fitted curve at half-maximal effect.
SMILES,Potency,viability (% of control)
C#Cc1cccc(Nc2ncnc3cc(OC)c(OCCCCCCC(=O)NO)cc23)c1,52.6 nM (active),
CCCCCCCCCC(=O)N[C@@H](Cc1c[nH]c2ccccc12)C(=O)N[C@H](CC(N)=O)C(=O)N[C@@H](CC(=O)O)C(=O)N[C@@H]1C(=O)NCC(=O)N[C@@H](CCCN)C(=O)N[C@@H](CC(=O)O)C(=O)N[C@H](C)C(=O)N[C@@H](CC(=O)O)C(=O)NCC(=O)N[C@H](CO)C(=O)N[C@@H]([C@@H](C)CC(=O)O)C(=O)N[C@@H](CC(=O)c2ccccc2N)C(=O)O[C@@H]1C,,120%
CCOC(=O)C1=C(C)NC2=C(C(=O)CC(C)(C)C2)C1c1ccc(-c2ccccc2)cc1 (stereo not given),20900 nM (active),
COc1ccc2c(OCc3nnc4ccc(-c5ccccc5)nn34)ccnc2c1,,126%
COc1c(OCCCN2CCOCC2)ccc2c3n(c(=NC(=O)c4cnc(N)nc4)nc12)CCN3,57.5 nM (active),
Nc1ccc(C(=O)c2cc3c(ccc4ccccc43)[nH]2)cc1,3720 nM (active),
CNC(=O)c1ccc(N2C(=S)N(c3cnc(C#N)c(C(F)(F)F)c3)C(=O)C23CCC3)cc1F,743 nM (active),
Cc1cnc(Nc2ccc(F)cc2Cl)nc1-c1c[nH]c(C(=O)N[C@H](CO)c2cccc(Cl)c2)c1,14800 nM (active),
Cn1c(=O)n(-c2ccc(C(C)(C)C#N)cc2)c2c3cc(-c4cnc5ccccc5c4)ccc3ncc21,10.5 nM (active),
NC(=O)c1cccc2cn(-c3ccc([C@@H]4CCCNC4)cc3)nc12,,81.9%
N#CCNC(=O)c1ccc(-c2ccnc(Nc3ccc(N4CCOCC4)cc3)n2)cc1,9350 nM (active),
Cc1cc(Nc2cc(CN3CCOCC3)c3nc(C)c(Cc4ccc(Cl)cc4F)n3n2)n[nH]1,20900 nM (active),
Cc1ccc(-c2ncn(-c3ccc(Nc4nccc(-c5cccc(N6CCOCC6)c5)n4)cc3)n2)cn1,83.3 nM (active),
CC[C@@]1(O)C(=O)OCc2c1cc1n(c2=O)Cc2cc3cc(O)ccc3nc2-1,209 nM (active),
Cc1ccc(C(=O)Nc2ccc(CN3CCN(C)CC3)c(C(F)(F)F)c2)cc1C#Cc1cnc2cccnn12,935 nM (active),
C1Cc2[nH]nc(-c3nn[nH]n3)c2C1,,101%
Cc1c(CN2CCN(S(C)(=O)=O)CC2)sc2c(N3CCOCC3)nc(-c3cnc(N)nc3)nc12,18.7 nM (active),
Cc1ccc(NC(=O)C2(c3ccc4c(c3)OC(F)(F)O4)CC2)nc1-c1cccc(C(=O)O)c1,33.2 nM (active),
Nc1ccccc1NC(=O)c1ccc(CNC(=O)OCc2cccnc2)cc1,833 nM (active),
COc1ccc(OC)c(-c2nnc3ccc(-c4ccc(OC)c(O[C@@H]5CCOC5)c4)nn23)c1,6620 nM (active),

SMILES,Potency,viability (% of control)
C=CC(=O)Nc1cccc(Oc2nc(Nc3ccc(N4CCN(C)CC4)cc3)ncc2Cl)c1,3720 nM (active),
CN[C@H]1CCc2cc(OC)c(OC)c(OC)c2-c2ccc(OC)c(=O)cc21,10.5 nM (active),
COc1ccc(C(=O)CC2(O)C(=O)Nc3c(Cl)ccc(Cl)c32)cc1 (stereo not given),5260 nM (active),
CC(C)CC(=O)Nc1n[nH]c2c1CN(C(=O)C1CCN(C)CC1)C2(C)C,1870 nM (active),
Cc1cccc(C=NNc2cc(N3CCOCC3)nc(OCCc3ccccn3)n2)c1,13200 nM (active),
CCN1CCN(Cc2ccc(-c3cc4c(N[C@H](C)c5ccccc5)ncnc4[nH]3)cc2)CC1,2090 nM (active),
Nc1ccn([C@@H]2O[C@H](CO)[C@H](O)C2(F)F)c(=O)n1,3720 nM (active),
COc1ccc(C=Cc2cc(OC)c(OC)c(OC)c2)cc1O,,9.88%
Cc1ccc2nc(NC(=O)CSc3nc4c(c(=O)n3-c3ccccc3)SCC4)sc2c1,5260 nM (active),
Cc1[nH]c2ccccc2c1CCNCc1ccc(C=CC(=O)NO)cc1,20.9 nM (active),
O=C(Nc1cc(C(F)(F)F)cc(C(F)(F)F)c1)c1cc(Cl)ccc1O,372 nM (active),
Nc1nc(NCCNc2ncc(-n3ccnc3)c(-c3ccc(Cl)cc3Cl)n2)ccc1[N+](=O)[O-],1480 nM (active),
Cc1coc2c1C(=O)C(=O)c1c-2ccc2c1CCCC2(C)C,8330 nM (active),
O=C(c1ccc(Nc2nccc(-c3cc4ccccc4s3)n2)cc1)N1CCC(N2CCCC2)CC1,4180 nM (active),
O=C(NCCS(=O)(=O)c1ccc(C(F)(F)F)cn1)c1ccc(Cl)cc1,,122%
Cc1nc2ccc(CN(C)c3ccc(C(=O)N[C@@H](CCC(=O)O)C(=O)O)s3)cc2c(=O)[nH]1,,104%
O=C(NCCCNc1nc(Nc2cccc(NC(=O)N3CCCC3)c2)ncc1I)c1cccs1,5260 nM (active),
CC(C)(C)c1cc(C(C)(C)C)c(NC(=O)c2c[nH]c3ccccc3c2=O)cc1O,,101%
CC[C@@H]1C(=O)N(C)c2cnc(Nc3ccc(C(=O)NC4CCC(N5CCN(CC6CC6)CC5)CC4)cc3OC)nc2N1C(C)C (stereo not given in full),5260 nM (active),
O=C(Nc1nc2cccc(-c3ccc(CN4CCS(=O)(=O)CC4)cc3)n2n1)C1CC1,16600 nM (active),
